# Pf Dd2 inh = blocks in vitro growth of P. falciparum Dd2 | 120,000 tested, 4.3% active | P. falciparum Dd2 growth, SYBR Green, 72 h | AID 1347417 | Potency, µM (doses to about 28.9 µM), inactives show at the top dose activity, negative = inhibition, most hits filed as inhibitors; active means well fitted inhibition curve with a large enough effect;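 further: plate controls were DMSO vehicle for no effect and reference drug for full effect; nearly all actives have a fitted effect of over 65% in size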
#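 Readout: SYBR Green fluorescence, 485 nm excitation, 535 nm emission, after ~16 h lysis at 37C. Before that, Dd2-infected red cells (2.5% hematocrit) grew 72 h with compound, 29 uM top final concentration.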
# * = called active by the depositor; i = inactive; [ ] = remark or other dose. This is one part of a sample in which hits are shown more often than they occur. Potency means the concentration at half of the fitted maximal effect.
SMILES,Pf Dd2 inh
COc1ccc(C(=O)N2CCN(c3cc(C(F)(F)F)ncn3)CC2)cc1OC,1%
Cc1ccc(CNC(=O)c2ccc3c(c2)CN(Cc2ccc(N(C)C)cc2)CCO3)cc1,-28%
O=C(N[C@H]1CCN2C(=O)[C@@H](Cc3c[nH]c4ccccc34)NC(=O)[C@H]12)c1ccccc1,-4%[44.1 µM]
CC(C)(C)C1CCc2c(sc(NC(=O)c3cccc(Cl)c3)c2C(N)=O)C1 (configuration not stated),11%
C[C@@H](NC(=O)Nc1ccccc1)c1onc(-c2ccc(F)cc2)c1C(=O)O,-14%[44.1 µM]
CCc1nncn1C1CCN(C(=O)c2nn(C)c3ccccc23)C1 (configuration not stated),i
CCN1C(=O)c2ccccc2Sc2ccc(NC(=O)Nc3cc(C)cc(C)c3)cc21,-11%
Cn1nccc1C(=O)N1CC(N(C2CCOCC2)S(C)(=O)=O)C1,-5%
CCOc1ccc(C(=O)Nc2ccc3nc(SCC(=O)N4CCOCC4)sc3c2)cc1,8.9µM*
COc1ccc(CN2C[C@H]3CN(Cc4ccc(Cl)cc4)CCN3C2=O)cc1,11%[44.1 µM]
CCOC(=O)c1c(C)oc2nc(C)nc(NCCc3ccc(OC)c(OC)c3)c12,-25%
Cc1cccc(N2C(=O)N(Cc3cc(=O)n4ccccc4n3)c3ccccc3S2(=O)=O)c1,i
CC(C)CN1C(=O)c2cccn2CC1CNC(=O)c1cccn1C (configuration not stated),-3%
CCOC(=O)C1CCCN(C(=O)c2ccc3c(c2)N(Cc2ccc(Cl)cc2)C(=O)c2ccccc2S3=O)C1 (configuration not stated),11µM*
CN1C(=O)CS(=O)C12CCNCC2 (configuration not stated),28%
Cc1ccc(C2NC(=O)N(CC(=O)NCCCc3ccccc3)C3=C2C(=O)OC3)cc1 (configuration not stated),i
CC1(c2ccccc2)N(Cc2ccccc2)C(=O)OC12CCN(Cc1cccnc1N)CC2 (configuration not stated),-22%
Cc1nn(C)c(C)c1S(=O)(=O)N1CCCCCCn2c(nnc2-c2ccc(F)cc2)CC1,i
CC(=O)N[C@@H]1Cc2ccccc2[C@H]1NC(=O)CN1C(=O)CNC1=O,7%
O=C(O)c1ccccc1CN1CC(COc2ccccc2)C2(C1)CN(c1ccccc1)C2 (configuration not stated),i
O=C1Nc2ccccc2CC12CCCN(Cc1ccc(C(F)(F)F)cc1)C2 (configuration not stated),-5%
Brc1csc(CN2CCc3nc(Nc4ccccc4)ncc3C2)c1,10µM*
CCOc1ccc(Cn2c(CNS(=O)(=O)c3c(C)cc(C)cc3C)nc3cccnc32)cc1,i
Cn1c(CO[C@H]2CN(C(=O)c3cccnc3)C[C@H]2F)nc2ccccc21,12%[44.1 µM]
COCCN(Cc1cnn(-c2ccccc2C)c1)CC1CC1,7.1µM*
SMILES,Pf Dd2 inh
O=c1[nH]c(N2CCOCC2)nc2c1CCN(Cc1cccc(Cl)c1)CC2,18%[5.79 µM]
CCc1cccc(NS(=O)(=O)c2ccc3c(c2)CC(C)N3C(=O)C2CC2)c1 (configuration not stated),-16%
COc1ccc2cc(CN3CCC(N(C)C)C3)c(-c3cccc(C)c3)nc2c1 (configuration not stated),11µM*
O=C(c1ccc(CSc2nc3ccncc3n2Cc2cccc(F)c2)cc1)N1CCCCCC1,8.9µM*
COc1ccc(C(=O)N2CCC[C@H]2c2nc(-c3ccc(OC)c(OC)c3)no2)c(C)c1,-16%
COCCn1c(C)nnc1-c1cc(-c2cccc(O)c2)ccn1,i
CCN(CC)C(=O)[C@@H]1CCC[C@@H](NCc2ccc(OC)cc2)CN(C)C(=O)C1,7%[44.1 µM]
O=C1CC(c2ccccc2)N(C(=O)CNC(=O)C2CCOCC2)CCCCCCN1 (configuration not stated),34%
CCN1C(=O)C2CC3(CCN(C(=O)c4ccn[nH]4)CC3)CN2C1=O (configuration not stated),18%
Cc1ccccc1C(=O)Nc1ccnn1C1CCN(C(=O)C2(C(N)=O)CC2)CC1,-12%
O=C(NCC1CC1)c1noc(-c2ccccc2F)n1,i
CC(C)NC(=O)N1CCCCCNC(=O)CC1c1ccccc1 (configuration not stated),-20%
CC(=O)NC1CCN(c2nc(-c3cccnc3)nc3c2cnn3C)C1 (configuration not stated),-20%
Cc1cnc(C(=O)N[C@@H]2CN(Cc3ccccc3)C[C@H]2CO)cn1,-22%
COc1ccc(-c2cc(-c3ccc(OC)nc3)cn3cncc23)cc1,2.5µM*
COc1cc(NC(=O)[C@H]2CCC[C@H]2NC(=O)c2cnc(C)cn2)cc(OC)c1,5%
CN1CC[C@H]2CN(C(=O)c3cnn(C)c3)C[C@@]2(C(=O)O)C1,5%
O=C(COc1ccccc1)N[C@@H]1C[C@H](Cn2cc(-c3cccnc3)nn2)[C@@H](O)[C@H]1O,-2%
COc1ccc(-c2cc(C(=O)Oc3ccccc3)c3cc(C)ccc3n2)cc1,4.5µM*
Cc1cc(=O)n(CCN2CCOCC2)c(N2CCCC2)n1,2%
O=C(CC1CCOC2(CCN(Cc3cccc(F)c3)CC2)C1)NC1CC1 (configuration not stated),-8%
CS(=O)(=O)N1C[C@H]2CCN(Cc3ccc(Cl)cc3F)C[C@H]21,7%
Cc1cn2nc(C(=O)Nc3ccc(F)c(C)c3)cc2c(N2CCSCC2)n1,-28%
Cc1cccc(-c2nc(Cn3c(SCc4cccc(C(F)(F)F)c4)nc4ccncc43)c(C)o2)c1,-1%
CN(C)c1cccc(C(=O)Nc2cccc(-c3nnc4n3CCCC4)c2)c1,4.5µM*
SMILES,Pf Dd2 inh
NCc1cc(NC(=O)c2ccccn2)cc(C(=O)N2CC[C@H]3CNC[C@H]32)c1,2%
O=C(NCC1Cn2cccc2CN1Cc1ccccc1)c1n[nH]c2ccccc12 (configuration not stated),13µM*
CC(C)(C)C1CCc2c(sc(NC(=O)c3ccc(Cl)cc3)c2C(=O)NCc2ccco2)C1 (configuration not stated),5.6µM*
O=C(N[C@H]1CCN2C(=O)N(c3cccc4nsnc34)C(=O)[C@@H]2C1)c1ccc(F)c(Cl)c1,-15%
CCOC(=O)CSc1nc2ccc(NC(=O)c3ccc(Cl)cc3)cc2s1,-6%
CCc1cccc(C)c1Nc1c(-c2ccccc2)nc2sccn12,-9%
CC(=O)c1sc2c(c1C)c(=O)n(-c1ccc(Cl)cc1)c(=O)n2Cc1cc(=O)n2cc(Cl)ccc2n1,1.3µM*
COc1cccc(CC2(CO)CCCN(C(=O)c3cn4ccsc4n3)C2)c1 (configuration not stated),-21%
COCCC1(C(=O)O)CCCN(CCS(C)(=O)=O)C1 (configuration not stated),-13%
COC[C@@H]1CN(C(=O)c2ccc(OC)cc2OC)C[C@H]1c1ccccn1,-28%
CCc1ccccc1S(=O)(=O)Nc1cccn2nc(C(C)C)nc12,8.9µM*
Cn1cc(CCC(=O)NCc2ccc(Cl)cc2)c2ccccc21,29%
C=CCOC(=O)C1=C(C)N=C2SC=C(CC(=O)N3CCCC3)N2C1c1cccc(OC)c1OC (configuration not stated),5µM*
CCn1c2c(c(=O)n1-c1ccccc1)CCN(C(=O)c1ccnn1C)C2,31%[44.1 µM]
Cc1ccc(C#N)c(N2CCN(C3CCCC3)C(CCO)C2)n1 (configuration not stated),-20%

# Screens as filed in PubChem.
